# FEN1 inhibitor: blocks human flap endonuclease 1; P39748; Recombinant FEN1 flap cleavage, fluorescence, 15 min; Potency, µM (highest dose often 114 µM), for the others: at the top dose activity change, negative = inhibition, usual class: inhibitors; 390,000 tested, 0.35% active; AID 588795; also: potency is read from the fitted curve at half-maximal effect; % is scaled to controls: 0 for no effect and ±100 for the full control effect; nearly all actives have a fitted effect of over 65% in size
#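 Quantitative HTS format: each compound was titrated, incubated with 10 nM nuclease for 15 min at room temperature, then challenged with flap substrate at 50 nM final. Signal change over 15 min gave concentration–effect curves.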
# PGK inhibitor: T. brucei PGK inhibition. PGK/GAPDH coupled, Kinase-Glo luminescence, 60 min. Potency, µM (series often up to 57.5 µM), for inactives: at the top dose activity change, negative = inhibition, most hits filed as inhibitors. 380,000 tested, 0.043% active. AID 602233; also: potency is read from the fitted curve at half-maximal effect; % is scaled to controls: 0 for no effect and ±100 for the full control effect; nearly all actives have a fitted effect of over 60% in size
#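 Luminescent ATP detection (Kinase-Glo Plus) follows a 60-minute room-temperature incubation, with wells lacking PGK as controls. Buffer: 100 mM TEA (pH 7.6), 5 mM MgCl2, 0.01% Tween-20. Coupling enzyme GAPDH (100 nM final) supplies unstable 1,3-BPG in-well.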
# WRN helicase inh: inhibitors of human WRN helicase | Potency, µM (titrated, usually from 114 µM), for inactives: at the top dose activity change, negative = inhibition, actives largely listed as inhibitors | Q14191 | 360,000 tested, 0.46% active | WRN helicase unwinding, fluorescent forked duplex, kinetic | AID 651768; also: potency is read from the fitted curve at half-maximal effect; % is scaled to controls: 0 for no effect and ±100 for the full control effect; nearly all actives have a fitted effect of over 55% in size
# Target sequence (Q14191 whole entry, looked up): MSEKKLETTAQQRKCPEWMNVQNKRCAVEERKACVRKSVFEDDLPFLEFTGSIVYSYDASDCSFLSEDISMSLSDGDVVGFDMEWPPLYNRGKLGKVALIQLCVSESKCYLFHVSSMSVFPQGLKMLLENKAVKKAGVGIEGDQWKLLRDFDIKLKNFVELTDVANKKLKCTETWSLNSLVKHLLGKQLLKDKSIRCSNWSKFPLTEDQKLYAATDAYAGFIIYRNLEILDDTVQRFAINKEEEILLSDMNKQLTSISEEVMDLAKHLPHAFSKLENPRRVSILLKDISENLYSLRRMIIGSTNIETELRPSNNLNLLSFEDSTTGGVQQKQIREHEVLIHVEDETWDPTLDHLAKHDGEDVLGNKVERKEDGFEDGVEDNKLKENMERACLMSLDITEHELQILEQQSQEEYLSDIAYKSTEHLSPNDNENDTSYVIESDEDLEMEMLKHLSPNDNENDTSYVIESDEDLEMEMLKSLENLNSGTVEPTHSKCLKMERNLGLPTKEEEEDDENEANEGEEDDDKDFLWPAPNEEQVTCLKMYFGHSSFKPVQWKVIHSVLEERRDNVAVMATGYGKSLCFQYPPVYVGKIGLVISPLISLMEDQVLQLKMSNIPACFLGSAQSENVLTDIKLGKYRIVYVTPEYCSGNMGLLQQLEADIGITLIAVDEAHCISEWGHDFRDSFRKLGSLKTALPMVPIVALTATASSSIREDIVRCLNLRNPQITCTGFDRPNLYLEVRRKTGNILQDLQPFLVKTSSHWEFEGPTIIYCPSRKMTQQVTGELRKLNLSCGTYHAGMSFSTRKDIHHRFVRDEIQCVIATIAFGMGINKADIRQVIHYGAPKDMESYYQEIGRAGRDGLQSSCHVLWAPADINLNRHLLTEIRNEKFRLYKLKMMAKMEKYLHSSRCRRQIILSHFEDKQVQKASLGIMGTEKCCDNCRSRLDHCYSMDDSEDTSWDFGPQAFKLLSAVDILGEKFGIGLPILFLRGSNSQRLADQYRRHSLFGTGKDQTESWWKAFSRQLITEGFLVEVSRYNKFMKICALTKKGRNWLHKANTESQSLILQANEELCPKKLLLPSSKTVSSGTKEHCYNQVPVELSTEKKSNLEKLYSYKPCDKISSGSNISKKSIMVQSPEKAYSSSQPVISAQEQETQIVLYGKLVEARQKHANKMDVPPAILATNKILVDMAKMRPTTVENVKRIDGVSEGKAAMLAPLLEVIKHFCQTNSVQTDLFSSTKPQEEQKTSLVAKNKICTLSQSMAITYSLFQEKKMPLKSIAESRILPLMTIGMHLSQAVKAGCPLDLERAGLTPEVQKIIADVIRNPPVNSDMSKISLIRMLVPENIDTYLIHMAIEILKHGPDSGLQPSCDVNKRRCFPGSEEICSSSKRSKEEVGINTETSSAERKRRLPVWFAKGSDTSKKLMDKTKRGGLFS
#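 Primary qHTS, 1536-well format. 20 nM WRN + compound, 15 min RT; start with 100 nM forked fluorophore/quencher duplex, 2 mM ATP (final); kinetic read ex 525/em 598 nm.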
# Glioma ERSR ind: ER stress response induction in glioma | U87-MG GRP78 promoter luciferase reporter, 16 h | Potency, µM, without a hit: top-dose activation, most hits filed as activators | 420,000 tested, 0.02% active; also: potency is read from the fitted curve at half-maximal effect; series mostly up to about 76 µM; % of control where 0% means no effect; nearly all actives have a fitted effect of over 35% in size
#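 Stably transfected U87-MG human glioma cells carrying a GRP78-based luminescent sensor were seeded at 1000 cells/well, pin-dosed with compounds and incubated 16 h. Luciferase reagent was then added, and end-point luminescence was read after 10 min at room temperature.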
# Pin1 inhibitor: human Pin1 inhibition. Q13526. Pin1 FP peptide displacement, HiFluor488, 10 min. Potency, µM (series often up to 115 µM), without a hit: top-dose activity, negative = inhibition, hits mostly inhibitors. 390,000 tested, 0.009% active. AID 504891; active = well fitted inhibition curve with a large enough effect in the polarisation, with a control signal flat, not every such curve was filed as active; inconclusive = small, poorly fitted or top-dose-only effect, or effect the other way, or a change in a side signal; inactive = no such curve, though single readings can be large or run the other way; the % refers to the polarisation; also: potency is read from the fitted curve at half-maximal effect; % is scaled to controls: 0 for no effect and ±100 for the full control effect
# PI5P4Ka inh: PI5P4K alpha (human) kinase inhibition; PI5P4Kalpha enzyme, ADP-Glo luminescence, 60 min; stronger effect = lower value; AID 652105; 330,000 tested, 1.2% active; max response, %; active = max response of -50% or lower; inconclusive = between -30% and -50%; inactive = -30% or higher; also: value at the top dose of about 77 µM; % is scaled to controls: 0 for no effect and ±100 for the full control effect
#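 Quantitative HTS of the MLSMR library against PI5P4Kalpha with substrate. ATP added last at 5 microM final; room temperature, 60 minutes. Remaining ATP depleted, ADP converted and read as luminescence.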
# * = called active by the depositor; i = inactive; u = inconclusive; x = not tested or not shown; ! = not active in a repeat; [ ] = dose if it differs, or a comment. Most compounds without a hit are left out; they make up all but 1.3% or so of the library. Unless noted, calls follow the shape of the dose curve; as a rule, active = well fitted curve in the direction sought with a large enough effect; inconclusive = small, poorly fitted or top-dose-only effect, or another doubt; inactive = no such curve, though single readings can be large; an effect the other way counts as inactive or inconclusive.
SMILES,FEN1 inhibitor,PGK inhibitor,WRN helicase inh,Glioma ERSR ind,Pin1 inhibitor,PI5P4Ka inh
C[C@@H]1C(=O)O[C@H]2CC34[C@H]5C[C@@H](C(C)(C)C)[C@]36[C@@H](OC(=O)[C@@H]6O)O[C@@]4(C(=O)O5)[C@]21O (some centres not stated),19.2%,5.7%,3.4%,u,-5.3%,-2.2
CN1CCC2(CC1)C(C#N)=C(N)NC(S)=C2C#N,-22.6%,-6.1%,56.2µM*!,-2.6%,u,u
CCN(CC)c1ccc(CC2C(=O)N(C)C(=O)N(C)C2=O)cc1,-27.6%,-1.2%,20µM*,-5.3%,u,-3.1
COCCN1C(=O)NC(=O)/C(=C\c2ccc(F)cc2)C1=O,15.8%,-8.7%,8.3%,-3.1%,6.5%,-24.0
CC(=O)N1C[C@H](O)C[C@H]1C(=O)O,-8.8%,-6.5%,9.6%,u,-0.7%,-6.8
Cc1cc(O)c2c(c1)C(=O)C13C(=C2O)C(=O)[C@H]2[C@@H](O)[C@@H]1[C@H]1[C@H](O)[C@@H]3C(=O)C3=C(O)c4c(O)cc(C)cc4C(=O)C312 (some centres not stated),u,-9.2%,u,-3.2%,16.3%,-52.6*
Cc1ccc2c(c1)[C@]13CCCC[C@@H]1[C@@H](C2)N(C)CC3,x,x,x,-2.7%,x,x
CNC(=S)S,x,x,x,-7.1%,x,x
COc1ccc2c(c1)CCc1c(C(=O)Nc3c(C)nn(Cc4ccccc4C)c3C)noc1-2,-16.8%,3.9%,x,-3.7%,41.4%,x
C[N+]1(CCF)[C@@H]2CC[C@@H]1CC(OC(=O)C(O)(c1ccccc1)c1ccccc1)C2 (some centres not stated),x,x,x,-2.7%,x,x
CN1C2CCCC1CC(=O)C2,x,x,x,1.4%,x,x
Cn1cccc1/C=C1\C(=O)NC(=O)N(CCC2=CCCCC2)C1=O,-13.9%,-3.7%,0.5%,-1.1%,u,-21.3
O=C1NC(=O)N(Cc2ccc(F)cc2)C(=O)/C1=C\c1ccc(N2CCCC2)cc1,u,-3.4%,u,0.3%,u,-58.9*
COc1ccc(CN2C(=O)NC(=O)/C(=C\c3cc(OC)c(OC)c(OC)c3)C2=O)cc1,-0.6%,-11.4%,50.1µM*,-1.9%,9.2%,u
COc1cc(CC(C)N)c(OC)cc1C (configuration not stated),x,x,x,4.4%,x,x
CC(=O)c1c(O)n(-c2cccc(Cl)c2)c(=O)[nH]c1=O (tested in a mixture with another compound),-5.6%,1.9%,-26.2%,-3.9%,u,9.5
Cc1cnc2c(C(=O)O)c(Cl)ccc2c1,x,x,x,-2.3%,x,x
Cc1ccc(/C=C2\C(=O)NC(=S)N(c3ccccc3F)C2=O)s1,u,-19.6%,50.1µM*,-14.4%,6.7%,-110.5*
Cc1ccc(/C=C2\C(=O)NC(=S)N(c3ccc(F)cc3)C2=O)s1,2.7%,-9.6%,50.1µM*,u,u,-82.5*
C[C@@]12CCC3C(CCC4=CC(=O)CC[C@]43C)C1CCC2O (some centres not stated),x,x,x,-4.3%,x,x
CCC1OC2(C)C(O)C(/C=C/C=C/C=C/c3oc(=O)cc(OC)c3C)OC1(C)C2OC(C)=O (configuration not stated),x,x,x,-0.1%,x,x
CC(C)n1c(O)c(C2c3cc(Cl)ccc3Oc3[nH]c(=O)n(C(C)C)c(=O)c32)c(=O)[nH]c1=O (configuration not stated),-14.2%,i,35.5µM*,-17.0%,1.8%,u
NC(Cc1cc(O)c(O)cc1O)C(=O)O (configuration not stated),3.16µM*,x,x,-5.0%,x,x
CCOC(=O)c1c(-n2c(C)cc(C=C3C(=O)NC(=S)NC3=O)c2C)sc2c1CCCC2,u,-6.8%,56.2µM*,u,u,-63.3*
O=C1NC(=O)N(CCc2ccc(F)cc2)C(=O)/C1=C/c1cccs1,-19.1%,i,31.6µM*,-4.4%,37.3%,-73.6*
SMILES,FEN1 inhibitor,PGK inhibitor,WRN helicase inh,Glioma ERSR ind,Pin1 inhibitor,PI5P4Ka inh
CCCCOC(=O)N(C)SN(C)C(=O)Oc1cccc2c1OC(C)(C)C2,x,x,x,-1.2%,x,x
COc1ccccc1-n1c(O)c(/C=N/NC(=S)Nc2ccccc2)c(=O)[nH]c1=S,11.6%,-0.1%,0.0%,3.7%,59.4%,-60.5*
CCCCCCCCCCCCCCCC[n+]1ccccc1,79.4µM*,-6.9%,-3.2%,-10.8%,8.8%,-13.2
C/C(=C/CCC(C)[C@H]1CC[C@@]2(C)C3=C(CC[C@]12C)[C@@]1(C)CCC(=O)C(C)(C)[C@@H]1CC3)C(=O)O (some centres not stated),50.1µM*,-3.9%,79.4µM*,0.0%,39.2%,-0.3
Cc1cc(C(C#N)c2ccc(Cl)cc2)c(Cl)cc1NC(=O)c1cc(I)cc(I)c1O (configuration not stated),28.2µM*,-27.6%,-28.3%,-1.8%,x,-54.9*
C=CC[C@]1(O)CC[C@H]2[C@@H]3CCC4=CC(=O)CCC4=C3C=C[C@@]21C,x,x,x,-6.6%,x,x
Cc1ccc(/C=C2/C(=O)NC(=O)N(CCc3ccc(F)cc3)C2=O)o1,5.3%,-2.5%,50.1µM*,-2.3%,48.0%,-67.4*
CNC(C)Cc1ccc2c(c1)OCO2 (configuration not stated),x,x,x,-3.0%,x,x
O=c1[nH]c(=S)n(-c2ccccc2)c(O)c1/C=N/N1CCCCC1c1cccnc1 (configuration not stated),-8.1%,i,79.4µM*,-0.6%,u,-2.8
c1ccc2c(c1)c1cc[n+]2CCCCC[n+]2ccc(c3ccccc32)NCCCCCN1,x,x,x,-6.8%,x,x
O=C1NC(=S)NC(=O)C1=Cc1ccc2c(c1)CCN2CCCCl,u,u,56.2µM*,-3.2%,x,-92.3*
CCOC(=O)C1CCN(/C=C2/C(=O)NC(=S)N(c3ccccc3F)C2=O)CC1,-8.0%,1.5%,3.5%,-1.8%,2.3%,-22.5
CCN1C(=O)NC(=O)/C(=C/c2cc(C)n(-c3sc(C)c(C)c3C#N)c2C)C1=O,u,i,u,-2.8%,u,u
c1ccc(N2CCCC3(CCNCC3)C2)nc1,x,x,x,-5.0%,x,x
CCC(N)CCc1c[nH]c2ccccc12 (configuration not stated),x,x,x,-2.2%,x,x
CN(C)c1ccc(/C=C2\C(=O)NC(=O)N(CCc3ccc(F)cc3)C2=O)cc1,-5.5%,1.5%,u,-4.0%,50.5%,-82.2*

# Screening data from PubChem BioAssay.
